# Screening data deposited in PubChem BioAssay by The Scripps Research Institute Molecular Screening Center.
# An excerpt weighted towards active compounds, which were near 1.1% of everything screened.
# NCOA3 inh: inhibits human SRC3 coactivator | Q9Y6Q9 | HEK293 GAL4-SRC3 luciferase reporter, luminescence | inhibition, % at 3.6 µM | 0.17% of 360,000 active;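 active = inhibition above a per-campaign cutoff, the mean of all compounds plus 3 SD, cut at about 60% in these data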;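 note: 0% = DMSO-treated cells and 100% = gossypol-treated cells at 36 µM; higher means less SRC3-driven luciferase light from the GAL4 reporter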
# Target sequence (Q9Y6Q9 whole entry, looked up, the tested form may be a part): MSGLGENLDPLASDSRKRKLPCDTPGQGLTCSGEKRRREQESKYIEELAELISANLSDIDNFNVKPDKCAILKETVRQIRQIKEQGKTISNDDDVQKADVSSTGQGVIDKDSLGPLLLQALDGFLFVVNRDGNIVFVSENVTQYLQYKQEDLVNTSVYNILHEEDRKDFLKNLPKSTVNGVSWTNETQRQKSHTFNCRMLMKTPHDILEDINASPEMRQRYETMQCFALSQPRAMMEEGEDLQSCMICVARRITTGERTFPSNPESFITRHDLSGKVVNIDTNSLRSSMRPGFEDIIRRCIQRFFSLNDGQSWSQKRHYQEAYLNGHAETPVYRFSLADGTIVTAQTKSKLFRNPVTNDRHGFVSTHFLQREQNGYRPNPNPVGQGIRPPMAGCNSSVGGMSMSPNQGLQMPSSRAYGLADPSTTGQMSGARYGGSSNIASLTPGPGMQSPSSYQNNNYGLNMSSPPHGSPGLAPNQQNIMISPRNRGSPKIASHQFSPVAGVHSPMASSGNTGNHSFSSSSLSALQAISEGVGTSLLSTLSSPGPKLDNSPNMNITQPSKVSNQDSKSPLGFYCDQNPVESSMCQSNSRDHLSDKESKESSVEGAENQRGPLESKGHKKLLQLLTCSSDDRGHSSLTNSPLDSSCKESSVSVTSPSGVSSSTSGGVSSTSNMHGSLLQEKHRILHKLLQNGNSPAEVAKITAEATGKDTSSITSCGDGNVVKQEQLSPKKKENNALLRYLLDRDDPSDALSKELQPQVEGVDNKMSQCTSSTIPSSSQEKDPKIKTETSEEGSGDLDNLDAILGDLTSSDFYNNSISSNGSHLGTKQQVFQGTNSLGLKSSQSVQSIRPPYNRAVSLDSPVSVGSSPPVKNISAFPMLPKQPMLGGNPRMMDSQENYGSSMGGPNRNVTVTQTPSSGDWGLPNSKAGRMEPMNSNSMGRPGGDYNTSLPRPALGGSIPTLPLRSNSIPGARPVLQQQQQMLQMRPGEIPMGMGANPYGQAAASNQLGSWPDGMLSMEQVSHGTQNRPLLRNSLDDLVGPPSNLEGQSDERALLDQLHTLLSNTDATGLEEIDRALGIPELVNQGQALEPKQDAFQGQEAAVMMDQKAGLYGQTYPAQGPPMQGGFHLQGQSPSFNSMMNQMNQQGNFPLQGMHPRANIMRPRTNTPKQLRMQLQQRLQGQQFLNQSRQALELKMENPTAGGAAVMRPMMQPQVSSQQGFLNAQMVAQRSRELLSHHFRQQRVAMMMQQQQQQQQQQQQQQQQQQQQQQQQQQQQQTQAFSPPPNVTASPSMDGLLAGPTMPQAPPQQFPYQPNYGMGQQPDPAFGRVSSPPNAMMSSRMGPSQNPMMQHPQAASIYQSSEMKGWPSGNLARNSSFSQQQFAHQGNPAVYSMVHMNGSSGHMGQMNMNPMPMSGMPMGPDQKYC
# NR5A2 inv ag: suppresses constitutive activity of human LRH-1; O00482; HEK293T StAR-luciferase reporter, LRH-1 transfected, 24 h; inhibition, % at 3.6 µM; 0.13% of 360,000 active; AID 602396;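 active = inhibition above the mean inhibition of all tested compounds plus 3 SD, cut at about 73% in these data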;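 note: 0% = DMSO wells and 100% = reporter-only cells lacking LRH-1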
# COUP-TFII inh: NR2F2 (human) inhibition, primary screen; P24468; HEK293T NGFI-A luciferase reporter, luminescence; inhibition, % at 8.6 µM; AID 686940; 0.7% of 370,000 active;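 active = inhibition above a per-plate cutoff, mean inhibition of test wells between control levels plus 3 SD, cut at about 38% in these data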;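 note: cells cotransfected with COUP-TFII expression vector driving the NGFI-A reporter; 0% = median of COUP-TF2 test wells and 100% = reporter-only cells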
# SRC2 inh: inhibits human steroid receptor coactivator 2. Q15596. HEK293 GAL4-SRC2 luciferase reporter, luminescence. inhibition, % at 9 µM. 0.17% of 370,000 active;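 active = inhibition above the mean inhibition of all tested compounds plus 3 SD, set per campaign, cut at about 52% in these data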;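 note: 0% = DMSO treated cells and 100% = cells given Gossypol at 36 µM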
# GalR3 antagonist: blocks the human galanin receptor 3 | O60755 | HEK293 GalR3-CNG cAMP membrane potential fluorescence; galR3 body fused to GalR1 C-terminus | inhibition, % at 3 µM | 0.44% of 360,000 active | AID 651719;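 active = inhibition above the screen-wide average plus 3 SD, cut at about 13% in these data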;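 note: forskolin and galanin both at EC90 stimulate the cells; cAMP rise reported by CNG channel membrane potential dye signal; 0% = forskolin plus galanin with DMSO and 100% = forskolin alone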
# SRC1 inh: human NCOA1 inhibition; HEK293 GAL4-SRC1 luciferase reporter, luminescence; Q15788; 0.12% of 360,000 active; inhibition, % at 3.6 µM;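 active = inhibition above the campaign mean plus 3 SD, with each screening campaign given its own cutoff, cut at about 60% in these data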;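 note: 0% = DMSO treated cells and 100% = gossypol at 36 µM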
# VP16 Luc counter: VP16 inhibition counter-screen for COUP-TFII. inhibition, % at 8.5 µM. AID 687007. 25% of 2,500 active. shares compounds with COUP-TFII inh. HEK293 Gal4-VP16 luciferase reporter, luminescence; in the data active = inhibition above about 13%
# COUP-TFII conf: confirmation of human COUP-TFII (NR2F2) inhibitors. shares compounds with COUP-TFII inh. HEK293 NGFI-A luciferase reporter, luminescence. inhibition, % at 8.5 µM. 45% of 2,500 active. AID 687008;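 active = mean inhibition over three repeats above a set limit taken from the earlier primary screen, cut at about 38% in these data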;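 note: 100% = cells given the luciferase reporter alone without the COUP-TF2 vector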
# The depositor's hits bear a star; . = no result shown.
SMILES,NCOA3 inh,NR5A2 inv ag,COUP-TFII inh,SRC2 inh,GalR3 antagonist,SRC1 inh,VP16 Luc counter,COUP-TFII conf
CN(C)c1ccc(/C=N/N=C2/NC(=O)/C(=C/c3ccc([N+](=O)[O-])cc3)S2)cc1,13.8,-3.6,40.8*,25.0,-1.8,26.1,-57.6,35.7
Cc1cc(C(=O)COC(=O)c2cc(O)c3ccccc3c2O)c(C)n1CC1CCCO1 (stereo not drawn),10.8,10.2,.,.,.,-59.1,.,.
O=C(Nc1ccc(Oc2cccc(C(F)(F)F)c2)nc1)c1ccco1,20.7,7.7,2.4,20.1,-0.3,-13.3,.,.
Cc1ccc(C(=O)OCC(=O)c2cc(C)n(CC3CCCO3)c2C)cc1 (stereo not drawn),-16.3,-26.5,13.0,-60.4,-5.8,-17.4,.,.
COCCCNC(=O)C[C@H]1C[C@@]2(C(=O)OC)C(=C[C@H](C3CCCC3)O[C@@H]2C)N(Cc2ccco2)C1=O,.,.,-3.2,-10.5,.,.,.,.
COc1ccc(CNS(=O)(=O)c2ccccc2Br)c(OC)c1,.,.,-8.1,1.3,-1.6,.,.,.
COC(=O)[C@]12C[C@H](CC(=O)NCCC(C)C)C(=O)N(Cc3cccc4ccccc34)C1=C[C@H](C(C)C)O[C@@H]2C1CC1,.,.,-4.5,12.0,.,.,.,.
COc1ccc(CNC(=O)c2cc(S(=O)(=O)N3CCCCC3)ccc2Cl)cc1OC,5.7,37.0,51.2*,1.3,-4.5,11.8,2.0,33.4
Nc1ccc2nc(SCC(=O)N3CCN(c4ccccc4)CC3)sc2c1,25.1,31.8,55.4*,3.3,-0.5,11.3,-9.9,28.9
CC(=O)Nc1ccc2c(c1)CCc1ccccc1-2,-33.2,-60.6,-34.3,-42.6,-10.4,-102.4,.,.
COc1ccc(Cn2cc(CN(C)C3CN(Cc4cn(Cc5ccc(OC)cc5)nn4)S(=O)(=O)C3)nn2)cc1 (stereo not drawn),.,5.7,15.2,14.0,-4.7,.,.,.
CCC1=C(CC2NCCc3ccccc32)CC2c3cc(OC)c(OC)cc3CCN2C1 (stereo not drawn),82.5*,87.9*,67.1*,55.1*,-6.1,73.1*,-13.4,54.4*
O=C(O)CCCCCN1C(=O)CSC1=S,33.8,22.4,45.5*,80.5*,4.4,4.0,4.6,3.8
CCCCCn1c2c(c(=N)c3ccccc31)CCC2,49.8,61.2,66.1*,24.7,5.6,33.5,14.4*,54.1*
C=CCN1C(=O)[C@@H](CC(=O)N2CCC(c3ccccc3)CC2)[C@]2(C(=O)OCC)CCCCC/C=C/12,.,.,10.2,-10.0,.,.,.,.
CCC1CSC(Nc2ccc(C(=O)/C=C/c3ccc(OC)c(OC)c3)cc2)=N1 (stereo not drawn),16.4,-5.2,60.6*,35.8,-9.7,-1.7,-7.2,32.7
COc1ccc(CCN(C)C(=O)c2cccc(S(=O)(=O)N3CCN(c4ccc(F)cc4)CC3)c2)cc1OC,18.5,28.9,59.3*,1.7,1.1,12.9,12.1,44.7*
CC1Sc2ccc(S(=O)(=O)N3CCC(C(=O)Nc4ccc(Cl)cc4)CC3)cc2NC1=O (stereo not drawn),17.9,21.8,65.8*,23.2,11.5,3.3,16.1*,72.5*
CCN(C[C@H]1N[C@@](C)(C(=O)OC)[C@H]2C(=O)N(Cc3ccccc3)C(=O)[C@@H]12)C(=O)c1ccccc1,-1.5,-7.5,-2.7,-13.0,0.1,1.2,.,.
O=C(COC(=O)c1cc(S(=O)(=O)N2CCOCC2)ccc1F)NCc1ccc2c(c1)OCO2,-3.6,5.2,47.0*,43.5,-3.7,-11.4,-8.0,-8.2
c1ccc(C[n+]2cccc3c4ccccc4ccc32)cc1,32.6,60.6,52.8*,18.9,-3.4,19.2,3.0,44.9*
CN(C)S(=O)(=O)c1cccc(NC(=O)CNc2cccc(S(=O)(=O)N3CCCCC3)c2)c1,24.0,33.1,44.9*,5.1,-8.6,18.6,2.8,20.0
O=C(Nc1ccc(Cc2ccncc2)cc1)c1ccc(S(=O)(=O)N2CCOCC2)cc1,26.4,24.9,41.4*,8.6,-2.9,24.4,2.6,28.1
COc1ccc(Nc2sc(C(=O)c3ccc(Cl)cc3)c(N)c2C(=O)Nc2ccccc2OC)cc1,6.9,5.6,2.0,26.9,-3.5,-5.5,.,.
Cc1ccc(NC(=O)C2CCN(S(=O)(=O)c3ccc(N4CCCC4=O)cc3)CC2)cc1Cl,5.5,23.8,66.1*,37.8,-3.6,-1.4,2.0,45.8*
SMILES,NCOA3 inh,NR5A2 inv ag,COUP-TFII inh,SRC2 inh,GalR3 antagonist,SRC1 inh,VP16 Luc counter,COUP-TFII conf
COC(=O)c1ccc(-n2c(C)cc(C(=O)CSc3ccc(NC(C)=O)cc3)c2C)cc1,21.7,8.3,23.7,10.9,-7.0,-11.4,.,.
COC(=O)[C@]12C[C@H](CC(=O)NCCc3ccccc3OC)C(=O)N(Cc3ccc4c(c3)OCO4)C1=C[C@H](COCc1ccccc1)O[C@@H]2C,.,.,17.1,11.8,-8.1,.,.,.
Nn1c(SCC(=O)NC2CCCCC2)nnc1-c1cc(-c2ccc(Cl)cc2)n[nH]1,.,.,0.3,-44.1,.,.,.,.
CCN(CC)CCCNC(=O)c1oc(=O)c2ccccc2c1-c1ccc(C)cc1,.,.,-10.8,-14.6,.,.,.,.
Cc1ccccc1CS(=O)(=O)Cc1ccc(C(=O)Nc2ccc(F)cc2)o1,.,.,52.9*,18.1,.,.,3.1,21.6
Fc1ccccc1CNC(=S)NC1CCCCC1,-11.0,-22.8,-14.4,-1.3,-3.1,-4.4,.,.
O=C(COc1ccc(Nc2ccccc2)cc1)Nc1ccncc1,-5.0,42.9,48.2*,14.0,-5.3,10.9,0.8,20.1
COc1ccc(S[C@]2(C(=O)N(C)C)CC(=O)N(C(=O)c3ccccc3)[C@@H]2c2ccc(OC)cc2)cc1,.,.,15.8,6.4,.,.,.,.
CC1(C)OC2C(O1)[C@@H](CO)O[C@H]2n1cnc2c(N)ncnc21 (stereo partly drawn),15.7,0.0,9.0,-10.3,-0.3,-6.0,.,.
Cc1ccc(-c2[nH]c3ccccc3c2SCCNC(=O)c2ccc(S(=O)(=O)N3CCOCC3)cc2)cc1,12.7,28.4,47.3*,-6.4,.,-24.5,-8.2,-7.8
CCC(=O)Nc1nc(CC(=O)Nc2ccccc2OC)cs1,-3.6,2.0,-8.1,-0.9,-2.8,7.7,.,.
COc1cc2c(cc1OC)CN1CCc3cc(OC)c(OC)cc3C1C2 (stereo not drawn),0.0,15.6,-5.5,3.0,-3.9,-15.4,.,.
C=C/C(C)=C/C[C@H]1C(=C)CCC2[C@](C)(C(=O)O)CCC[C@@]21C (stereo partly drawn),15.7,7.9,.,.,.,-3.9,.,.
COCCN=c1scc(-c2ccc3c(c2)NC(=O)CO3)n1/N=C(\C)c1ccc(O)cc1,15.1,11.3,37.9*,23.1,8.6,-7.8,-8.4,0.4
Cc1ccc(Cl)cc1N1CCN(C(=O)CSc2nnc3n2C(C)(C)Cc2ccccc2-3)CC1,14.8,13.3,63.1*,16.4,-1.8,23.7,9.3,49.6*
COCC#Cc1ccc(CC[C@H]2O[C@H]3CC[C@@H](CO)O[C@H]3C[C@H]2n2cc(C(C)(C)O)nn2)cc1,.,.,1.2,22.5,.,.,.,.
